Source: PubChem BioAssay (NCATS)
Several values for one entry are separate records, joined by “and”; a condition that tells them apart may be missing. Equal entries are not always repeated. Inconclusive results are not listed. Activity calls are given as the source filed them. The call rests on the fitted dose curve; in most records, active means well fitted curve in the direction sought with a large enough effect; inconclusive means small, poorly fitted or top-dose-only effect, or another doubt; inactive means no such curve, though single readings can be large; an effect the other way counts as inactive or inconclusive.

Experiments:
CRL-7250 = normal cell line; assay: Cytotoxic Profiling of Annotated Libraries Using Quantitative High-Throughput Screening (AID 1296008); details: Five cell lines viability, CellTiter-Glo ATP luminescence, 48-72 h; max response: hits give low values; further: nearly all actives have a fitted effect of over 60% in size
Summary of the method: (§1)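 Cells exposed to compounds for 48 or 72 hr at 37 degrees Celsius. Viability read as ATP-coupled luminescence with CellTiter-Glo after 10 min at room temperature.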

HaCat [1] = assay: as above; details: Five cell lines viability, CellTiter-Glo ATP luminescence, 48-72 h; max response: hits give low values
Summary of the method: as §1

KB-3-1 = assay: as above; details: Five cell lines viability, CellTiter-Glo ATP luminescence, 48-72 h; max response: hits give low values
Summary of the method: as §1

NIH3T3 = assay: as above; details: Five cell lines viability, CellTiter-Glo ATP luminescence, 48-72 h; max response: hits give low values
Summary of the method: as §1

MCC-13 = assay: qHTS assay to identify novel small-molecules to repurpose for Merkel cell carcinoma treatment (AID 1296009); details: MCC and control cell lines, CellTiter-Glo viability, 72 h; series mostly up to 46 µM; further: nearly all actives have a fitted effect of over 60% in size
Summary of the method: (§2)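 Dose-response viability screen; 72 hr exposure at 37 degree celsius; CellTiter-Glo added, 10 min room temperature, luminescence read; RLUs scaled between no-cell and DMSO wells.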

MCC-26 = assay: as above; details: MCC and control cell lines, CellTiter-Glo viability, 72 h; series mostly up to 46 µM
Summary of the method: as §2

MKL-1 = assay: as above; details: MCC and control cell lines, CellTiter-Glo viability, 72 h; series mostly up to 46 µM
Summary of the method: as §2

MKL-2 = assay: as above; details: MCC and control cell lines, CellTiter-Glo viability, 72 h; series mostly up to 46 µM
Summary of the method: as §2

UISO = assay: as above; details: MCC and control cell lines, CellTiter-Glo viability, 72 h; series mostly up to 46 µM
Summary of the method: as §2

WaGa = assay: as above; details: MCC and control cell lines, CellTiter-Glo viability, 72 h; series mostly up to 46 µM
Summary of the method: as §2

HACAT [2] = assay: as above; details: MCC and control cell lines, CellTiter-Glo viability, 72 h; at 44.8 µM (top of the series) unless noted
Summary of the method: as §2

C33A = assay: Primary qHTS to identify gynecologic anti-cancer compounds using libraries of approved drugs and bioactive compounds (AID 1345084); details: Gynecologic cancer cell panel viability, ATPlite luminescence, 48 h; series mostly up to 57.5 µM; further: nearly all actives have a fitted effect of over 55% in size
Summary of the method: (§3)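 Cell viability after 48 h drug treatment, ATPlite luminescence readout; five doses.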

CAOV3 = assay: as above; details: Gynecologic cancer cell panel viability, ATPlite luminescence, 48 h; series mostly up to 57.5 µM
Summary of the method: as §3

CASKI = assay: as above; details: Gynecologic cancer cell panel viability, ATPlite luminescence, 48 h; series mostly up to 57.5 µM
Summary of the method: as §3

HeLa = assay: as above; details: Gynecologic cancer cell panel viability, ATPlite luminescence, 48 h; series mostly up to 57.5 µM
Summary of the method: as §3

Es-2 = assay: as above; details: Gynecologic cancer cell panel viability, ATPlite luminescence, 48 h; series mostly up to 57.5 µM
Summary of the method: as §3

Hek293T = assay: as above; details: Gynecologic cancer cell panel viability, ATPlite luminescence, 48 h, control line for the selectivity index; series mostly up to 57.5 µM
Summary of the method: as §3
On the % scale 0 is the no-effect control and ±100 the full control effect; potency means the concentration at half of the fitted maximal effect.

COc1ccc(C=CC(=O)Nc2ccccc2C(=O)O)cc1OC
inactive: max response (CRL-7250) -5.04% | max response (HaCat [1]) -7.89% | max response (KB-3-1) 7.16% | max response (NIH3T3) 0.371% | Potency (MCC-13) | Potency (MCC-26) | Potency (MKL-1) | Potency (MKL-2) | Potency (UISO) | Potency (WaGa)

CCC(=C(CC)c1ccc(O)cc1)c1ccc(O)cc1
inactive: max response (CRL-7250) 2.3% | outcome (HaCat [1]) | max response (NIH3T3) -12.1% | outcome (HACAT [2]) | Potency (MCC-13) | Potency (MCC-26) | Potency (MKL-1)

COc1ccc(-c2ccc3ncc4c(c3c2)n(-c2ccc(N3CCNCC3)c(C(F)(F)F)c2)c(=O)n4C)cn1
inactive: max response (CRL-7250) -103%
active: Potency (HaCat [1]) 3.7 nM and 58 nM | Potency (KB-3-1) 16.6 nM and 41.1 nM | Potency (NIH3T3) 5.3 nM | Potency (MCC-26) 0.372 µM | Potency (MKL-1) 0.0296 µM | Potency (MKL-2) 0.0418 µM | Potency (UISO) 0.0235 µM | Potency (C33A) 11.2 µM | Potency (CAOV3) 2.51 µM | Potency (CASKI) 0.794 µM | Potency (HeLa) 1.12 µM

O=C1NC(=O)C(c2cnc3ccccn23)=C1c1cn2c3c(cccc13)CN(C(=O)N1CCOCC1)CC2
inactive: max response (HaCat [1]) -40.4% | max response (NIH3T3) -24.9% | Potency (MKL-1) | Potency (MKL-2) | Potency (C33A) | Potency (Es-2) | Potency (HeLa) | Potency (Hek293T)
active: Potency (CRL-7250) 0.0166 µM | Potency (CASKI) 3.16 µM

CO[C@H]1/C=C\O[C@@]2(C)Oc3c(C)c(O)c4c(O)c(c5c(nc6cc(C)ccn65)c4c3C2=O)NC(=O)C(C)=CC=C[C@H](C)[C@H](O)[C@@H](C)[C@@H](O)[C@@H](C)[C@H](OC(C)=O)[C@H]1C
inactive: max response (CRL-7250) 3.34% | max response (HaCat [1]) -2.46% | max response (KB-3-1) -2.96% | max response (NIH3T3) -4.51% | Potency (MCC-13) | Potency (MKL-2) | Potency (UISO)

OC[C@H]1O[C@@H](OCCc2ccc(O)cc2)[C@H](O)[C@@H](O)[C@H]1O
inactive: max response (CRL-7250) -2.13% | max response (HaCat [1]) -11.4% | max response (KB-3-1) -11.7% | max response (NIH3T3) 2.07% | Potency (MCC-13) | Potency (MCC-26) | Potency (MKL-1) | Potency (MKL-2) | Potency (UISO) | Potency (WaGa) | Potency (C33A) | Potency (CAOV3) | Potency (CASKI) | Potency (Es-2) | Potency (HeLa) | Potency (Hek293T)

C[C@@H]1CC=CC=CC=CC=C[C@@H](O[C@@H]2O[C@H](C)[C@@H](O)[C@H](N)[C@H]2O)C[C@@H]2O[C@](O)(C[C@@H](O)C[C@@H]3O[C@@H]3C=CC(=O)O1)C[C@H](O)[C@@H]2C(=O)O
inactive: max response (CRL-7250) -2.36% | max response (HaCat [1]) -1.58% | max response (NIH3T3) 4.91% | Potency (MCC-13) | Potency (MKL-1) | Potency (MKL-2) | Potency (UISO) | Potency (WaGa)

NCc1c[nH]c(=S)n1[C@H]1CCc2c(F)cc(F)cc2C1
active: Potency (CRL-7250) 16.6 µM | Potency (MKL-2) 20.9 µM
inactive: outcome (HaCat [1]) | outcome (HACAT [2]) | Potency (MCC-13) | Potency (MCC-26)

CCC(=O)OCC(=O)[C@@]1(OC(=O)CC)[C@@H](C)C[C@@H]2[C@H]3CCC4=CC(=O)C=C[C@]4(C)[C@@]3(F)[C@@H](O)C[C@@]21C
inactive: max response (CRL-7250) -3.82% | max response (HaCat [1]) -0.0521% | outcome (KB-3-1) | max response (NIH3T3) 0.981% | Potency (MCC-13) | Potency (MCC-26) | Potency (MKL-1) | Potency (UISO) | Potency (WaGa)

CCC(=C(c1ccc(O)cc1)c1ccc(OCCNC)cc1)c1ccccc1
inactive: max response (CRL-7250) -6.43% | max response (HaCat [1]) -11.9% | Potency (MCC-13) | Potency (MCC-26) | Potency (MKL-1) | Potency (MKL-2) | Potency (UISO) | Potency (WaGa)

CCNC(=O)CCCC=CC[C@@H]1[C@H](C=CC(O)CCc2ccccc2)[C@@H](O)C[C@@H]1O (stereo partly drawn)
inactive: max response (CRL-7250) -10.2% | max response (HaCat [1]) 4.63% | max response (KB-3-1) 9.82% | max response (NIH3T3) -1.84% | Potency (MCC-13) | Potency (MKL-1) | Potency (UISO) | Potency (WaGa)

CCCCC(C)(C)[C@H](O)C=C[C@H]1[C@H](O)CC(=O)[C@H]1CC=CCCCC(=O)O
inactive: max response (CRL-7250) -10.4% | outcome (HaCat [1]) | outcome (KB-3-1) | outcome (HACAT [2]) | Potency (MCC-13) | Potency (MCC-26)

CC(=O)Nc1cccc(-n2c(=O)n(C3CC3)c(=O)c3c(Nc4ccc(I)cc4F)n(C)c(=O)c(C)c32)c1
inactive: max response (KB-3-1) -5.06% and 7.25% | Potency (MCC-26) | Potency (MKL-1) | Potency (MKL-2) | Potency (UISO) | Potency (WaGa) | Potency (C33A) | Potency (CAOV3) | Potency (CASKI) | Potency (HeLa) | Potency (Hek293T)
active: Potency (CRL-7250) 0.164 µM | Potency (HaCat [1]) 3.32 µM and 5.17 µM | Potency (NIH3T3) 418 nM and 259 nM

Cc1ccc(NC(=O)c2ccc(CN3CCN(C)CC3)cc2)cc1Nc1nc(-c2cccnc2)cs1
inactive: max response (CRL-7250) -52.7% | max response (HaCat [1]) -8.86% | max response (KB-3-1) -13.9% | Potency (MCC-13) | Potency (MCC-26) | Potency (MKL-1)

Cc1c(-c2cccc3c(CCCOc4cccc5ccccc45)c(C(=O)O)n(Cc4cccnc4)c23)c(COc2ccc(N3CCN([S+](=O)([O-])N(C)C)CC3)cc2)nn1C
inactive: max response (CRL-7250) -2.89% | max response (HaCat [1]) -5.9% | max response (NIH3T3) -4.88% | Potency (MCC-13) | Potency (MCC-26) | Potency (MKL-1) | Potency (MKL-2) | Potency (UISO) | Potency (WaGa)

CC(C)Oc1cc(Nc2nc(N[C@@H](C)c3ccc(F)cn3)ncc2Cl)[nH]n1
active: Potency (CRL-7250) 2.64 µM | Potency (KB-3-1) 10.5 µM | Potency (NIH3T3) 5260 nM | Potency (MCC-26) 14.8 µM
inactive: max response (HaCat [1]) -29.2% | Potency (MKL-1) | Potency (MKL-2)
